An excerpt weighted towards active compounds, which were near 2.2% of everything screened.
KLF5 inh = KLF5 expression inhibitors, primary screen, DLD-1 cells, luminescence | DLD-1 KLF5 promoter-luciferase reporter | inhibition, % at 5 µM | actives 0.23% (n = 290,000) | AID 1700, 2009;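 active means inhibition above a per-plate limit of that plate's mean compound inhibition plus 3 SD, cut at about 60% in these data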;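 further: higher means less KLF5 promoter-driven luciferase light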
Ba/F3 V617F tox = reduced viability of JAK2V617F-dependent Ba/F3 cells, primary screen, JAK2V617F inhibitor project, cell-based, Ba/F3 EpoR-JAK2V617F, luminescence. ATP luminescence. inhibition, % at 5.6 µM. actives 1.1% (n = 220,000);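 active means inhibition above the campaign mean plus 3 SD over all tested compounds, cut at about 24% in these data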;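 further: cytokine-independent growth of Ba/F3 cells driven by EpoR plus mutant JAK2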
aSyn 5UTR inh = MLPCN primary screen, SNCA 5' untranslated region | alpha-synuclein 5'UTR reporter, inhibitor activity | inhibition, % (tested at 7.5 µM) | actives 0.82% (n = 300,000) | AID 1813, 2009; in the data active means inhibition above about 60%;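 further: H4 neuroglioblastoma cells stably carrying SNCA 5'UTR luciferase fusion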
BaF3 tox = parental Ba/F3 cell viability inhibition, counter-screen for JAK2V617F inhibitor project, murine pro-B, CellTiter-Glo luminescence; inhibition, % at 5.6 µM; actives 1.1% (n = 220,000); CellTiter-Glo ATP luminescence;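 active means inhibition above a per-campaign cutoff, the mean inhibition of all tested compounds plus 3 SD, cut at about 27% in these data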
APP 5UTR inh = inhibitors of APP translation via 5'UTR reporter, primary screen, APP 5'UTR luciferase, SH-SY5Y cells; SH-SY5Y APP 5'UTR-luciferase reporter, luminescence; inhibition, % at 2 µM; actives 0.82% (n = 190,000);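 active means inhibition above a set limit, derived from the sample mean plus 3 SD, cut at about 45% in these data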
IEC-6 tox = cytotoxicity in IEC-6 intestinal epithelial cells, primary screen, cytotoxicity control for KLF5 inhibitor project, cell-based, luminescence; IEC-6 cytotoxicity, luminescence viability; inhibition, % at 5 µM; actives 0.78% (n = 290,000); AID 1825, 2009; in the data active means inhibition above about 22%
Of the large screens only hits and unclear results are named; the others gave an inactive call.

CCCCN(CC)Cc1c(O)ccc2c(-c3ccccc3)cc(=O)oc12	BaF3 tox 29 (no result: APP 5UTR inh)
CC(C)(C)C1CCC(OC(=O)C[N+]2(C)CCCCC2)CC1 (stereo unspecified)	Ba/F3 V617F tox 32, BaF3 tox 41
COc1ccc(CNCCC(c2ccc(OC(C)C)cc2)c2ccccc2OC)cc1 (stereo unspecified)	aSyn 5UTR inh 134 (no result: Ba/F3 V617F tox, BaF3 tox, APP 5UTR inh)
C[n+]1c2n(c3ccccc31)N=C(c1cc(C(C)(C)C)c(O)c(C(C)(C)C)c1)CS2	Ba/F3 V617F tox 99, aSyn 5UTR inh 68, BaF3 tox 79
O=C(CCC1CCCN(C(=O)c2ccsc2)C1)NCc1ccc(F)c(F)c1 (stereo unspecified)	none
COc1ccc(N2CCN(c3ncnc4c3[nH]c3ccccc34)CC2)cc1	none (no result: APP 5UTR inh)
CCOc1ccc(S(=O)(=O)NCc2ccncc2)cc1	Ba/F3 V617F tox 65.0, BaF3 tox 60.9
COCCOC(=O)c1[nH]c2c(c1C)C(=O)CC(c1ccc(OC)c(OC)c1)C2 (stereo unspecified)	none (no result: Ba/F3 V617F tox, BaF3 tox, APP 5UTR inh)
CCN(C(=O)COC(=O)c1cccc(-n2cnnn2)c1)C1CCCCC1	none
CCc1cccc(CC)c1-n1c(-c2cccnc2)n[nH]c1=S	none
Cc1cc(Cl)c2oc(C(=O)N3CCN(c4ccncc4)CC3)c(C)c2c1	aSyn 5UTR inh 90 (no result: Ba/F3 V617F tox, BaF3 tox, APP 5UTR inh)
O=C(/C=C\Nc1ccc2c(c1)OCO2)c1ccccn1	aSyn 5UTR inh 117.6
CCc1ccc(NC(=O)CSc2ccc(-c3ccccn3)nn2)cc1	none (no result: Ba/F3 V617F tox, BaF3 tox, APP 5UTR inh)
Cc1ccc2cc(CN(Cc3ccco3)S(=O)(=O)c3c(C)ccc4nsnc34)c(=O)[nH]c2c1	none
CCc1ccc2c(c1)Sc1ccccc1CC2N1CCN(C)CC1 (stereo unspecified)	none (no result: KLF5 inh, Ba/F3 V617F tox, BaF3 tox, APP 5UTR inh, IEC-6 tox)
CN1CCN(c2ccc([N+](=O)[O-])cc2C(=O)c2ccc(Br)cc2)CC1	aSyn 5UTR inh 67.4, APP 5UTR inh 69.3
COc1ccc(CC2(CO)CCN(CC3=Cc4cc(Cl)ccc4OC3)CC2)cc1	Ba/F3 V617F tox 36.7, BaF3 tox 38.7
O=C(/C=C/c1ccc([N+](=O)[O-])cc1)NNC(=O)C1CC1	Ba/F3 V617F tox 44, BaF3 tox 50
CCOC(=O)C1CCCCN1C(=O)CCc1c(C)nc2cc(-c3ccccc3)nn2c1C (stereo unspecified)	aSyn 5UTR inh 76, APP 5UTR inh 52
CN(C)CCCN(C(=O)c1cc(-c2cccs2)nc2ccccc12)c1nc2ccc(F)cc2s1	aSyn 5UTR inh 99 (no result: Ba/F3 V617F tox, BaF3 tox, APP 5UTR inh)
O=[N+]([O-])c1ccc(CSC2=NCCS2)cc1	none (no result: Ba/F3 V617F tox, BaF3 tox, APP 5UTR inh)
Cc1cc(C)n(-c2cc(Cl)cc(Cl)c2)c(=O)c1C#N	none
Cc1ccc(NC(=O)CCNC(=O)c2ccc([N+](=O)[O-])cc2)cc1C	none (no result: Ba/F3 V617F tox, BaF3 tox, APP 5UTR inh)
CC(C)(C)N(CC#CCC1(O)c2ccccc2-c2ccccc21)CCO	none
COCc1cc(C)nc(NC2CC(C)(C)NC(C)(C)C2)c1C#N	none (no result: Ba/F3 V617F tox, BaF3 tox, APP 5UTR inh)
Cc1ccc(S(=O)(=O)NCc2ccncc2)cc1C	Ba/F3 V617F tox 48, BaF3 tox 75
COc1ccc(NC(=O)C(NC(=O)c2ccccc2)C(C)C)cc1 (stereo unspecified)	none
N#CCNC(=O)C1c2ccccc2Oc2ccccc21	none (no result: Ba/F3 V617F tox, BaF3 tox, APP 5UTR inh)
Cc1ccc(Cn2c(Sc3ncccn3)nc3c2c(=O)[nH]c(=O)n3C)cc1	none
Cn1c(=O)oc2cc(S(=O)(=O)N3CCCC(C(=O)NC4CCCc5ccccc54)C3)ccc21 (stereo unspecified)	aSyn 5UTR inh 63
COc1ccc(CCNS(=O)(=O)c2ccc(-c3ccc(=O)[nH]n3)o2)cc1OC	none (no result: Ba/F3 V617F tox, BaF3 tox, APP 5UTR inh)
Cc1ccccc1COC(=O)c1cc([N+](=O)[O-])ccc1N1CCOCC1	none (no result: Ba/F3 V617F tox, BaF3 tox, APP 5UTR inh)
CN(C)c1nc(N(C)C)nc(N(C#N)CCOc2ccccc2)n1	none
COC(=O)C1=C(NC(=O)c2ccc(C)cc2)CCS1	none
COc1ccccc1/C=N\NC(=O)c1c(C)nc2ccc(Cl)cn12	none (no result: Ba/F3 V617F tox, BaF3 tox, APP 5UTR inh)
Cc1ccc2nc(N(CCCN(C)C)C(=O)c3ccc(S(=O)(=O)N4CCc5ccccc5C4)cc3)sc2c1	aSyn 5UTR inh 88 (no result: Ba/F3 V617F tox, BaF3 tox, APP 5UTR inh)
CC(CCc1ccccc1)NC(=O)C1CCN(S(=O)(=O)N2CCOCC2)CC1 (stereo unspecified)	BaF3 tox 91
COc1cc(O)c2c(=O)cc(-c3ccccc3)oc2c1	none
CC(NS(=O)(=O)c1cccc(S(=O)(=O)c2ccccc2)c1)C(=O)O (stereo unspecified)	BaF3 tox 31
Nc1nc(Cl)nc2c1ncn2C1CC(O)C(CO)O1 (stereo unspecified)	aSyn 5UTR inh 87 (no result: KLF5 inh, Ba/F3 V617F tox, BaF3 tox, APP 5UTR inh, IEC-6 tox)
CC[N+](C)(CC)CC(=O)OCC1C(C)C=C(C)CC1C (stereo unspecified)	Ba/F3 V617F tox 27, BaF3 tox 34 (no result: APP 5UTR inh)
CCN(CC)c1ccc(/C=N/NC(=O)c2cccc(S(=O)(=O)N3CCOCC3)c2)c(O)c1	aSyn 5UTR inh 129, APP 5UTR inh 60
Cc1nn(C)c(C)c1/C=C(/C(=O)C(C)C)n1cncn1	none (no result: APP 5UTR inh)
C=CCN=C1CC(C)(C)C(C(=O)OC)C(O)=C1C(=O)CCC (stereo unspecified)	none
COc1ccc(OC)c(S(=O)(=O)N2CCCC(C(=O)NCc3cccnc3)C2)c1 (stereo unspecified)	none (no result: Ba/F3 V617F tox, BaF3 tox, APP 5UTR inh)
Cc1c(C(=O)NCCCN2CCCCC2)oc2ccc3c(c12)C(O)CC1(CCCCC1)O3 (stereo unspecified)	aSyn 5UTR inh 76 (no result: Ba/F3 V617F tox, BaF3 tox, APP 5UTR inh)
CCOc1ccc2ccccc2c1C(=O)N1CCN(c2ccccc2)CC1	Ba/F3 V617F tox 46, BaF3 tox 42, IEC-6 tox 25
Cc1cc(C)cc(C(=O)NC(=S)Nc2ccc(-c3cc4ccccc4oc3=O)cc2)c1	aSyn 5UTR inh 97
C=CCN(CC(=O)NCC1CCCO1)C(=O)CCC(=O)Nc1cc(C)on1 (stereo unspecified)	BaF3 tox 93
COc1ccc(C2=NN(CC(=O)Nc3ccccc3C)C(=O)CC2)cc1	BaF3 tox 57 (no result: APP 5UTR inh)
Cc1cccc(-n2ncc3c2CCCC3NC(=O)c2ccc[n+]([O-])c2)c1C (stereo unspecified)	none (no result: Ba/F3 V617F tox, BaF3 tox, APP 5UTR inh)
N#CC(Sc1ccccn1)c1ccc(Cl)cc1 (stereo unspecified)	Ba/F3 V617F tox 26, BaF3 tox 53
O=C(CCCN1C(=O)/C(=C/c2ccccc2Cl)SC1=S)NNC(=O)c1cccnc1	none (no result: APP 5UTR inh)
O=C(NC1CC2CCCC(C1)N2C(=S)Nc1ccccc1)C1CC1 (stereo unspecified)	none (no result: Ba/F3 V617F tox, BaF3 tox, APP 5UTR inh)
C[C@H]1COC2=C1C(=O)C(=O)c1c2ccc2c1CCCC2(C)C	aSyn 5UTR inh 102
CCn1c(=O)cc(OCC(=O)NCc2ccco2)c2ccccc21	none
O=C(Nc1ccccn1)C1CCCN(c2ncnc3c2nc2n3CCCCC2)C1 (stereo unspecified)	none (no result: Ba/F3 V617F tox, BaF3 tox, APP 5UTR inh)
CC(C)(C)c1cc(C(c2cccnc2)N2CCN(CCO)CC2)cc(C(C)(C)C)c1O (stereo unspecified)	APP 5UTR inh 58.7
COc1ccc(C(=O)N2CCOC2CNC(=O)C(=O)NCc2ccc(Cl)cc2)cc1 (stereo unspecified)	BaF3 tox 62.6
Cc1cc([N+](=O)[O-])ccc1NC(=O)/C=C/c1cccs1	none
CCN(CC1COc2ccccc2O1)C(=S)Nc1ccc(F)cc1 (stereo unspecified)	Ba/F3 V617F tox 34, BaF3 tox 31
CC1(C)CC(NC(=O)COc2ccc3c4c(c(=O)oc3c2)CCCC4)CC(C)(C)N1	none (no result: Ba/F3 V617F tox, BaF3 tox, APP 5UTR inh)
CC(C)(O)C#Cc1ccc([C@@H]2C[C@H]3CN(c4ccccc4)C(=O)[C@]34CCCN24)s1	APP 5UTR inh 82

Bioassay records as filed in PubChem.
